About 11,000 (3.1%) of roughly 360,000 compounds were called active. Another 2% or so got no clear call; they are omitted. This is one part of a sample in which actives are shown more often than they occur. Unmarked numbers belong to inactive results. Rule as the data show it: active = fluorescence intensity above about 16000; inconclusive = no clear call, values can overlap the other calls; inactive = below that.

The assay can be described thus: compound fluorescence in toxin protease inhibitor counterscreen, primary screen, artefact control for toxin protease inhibitor project, biochemical, multiplex microsphere, HTS (AID 624483). Conditions: compound autofluorescence counterscreen, microsphere flow cytometry; stronger effect = higher value.
Consider `CCOC(=O)C1=C(CN2CCc3ccccc32)NC(=O)NC1c1ccc(Cl)cc1` (centres undefined), for which the fluorescence intensity was 23500 (active). `CCCC(=O)N1CCC1(C)C(=O)NCc1ccc(C(C)C)cc1` (centres undefined): the fluorescence intensity was 3880. Take `CCOC(=O)c1cnc(-n2nc(C)cc2C)nc1-n1nc(C)cc1C`: the fluorescence intensity is 16800 (active).

As for `Cc1ccccc1OCC(=O)NNC(=O)c1ccc(-n2cncn2)c([N+](=O)[O-])c1`, the fluorescence intensity is 5300.

Regarding `COc1ccc(Cn2c(=S)[nH]c3cc(C(=O)NCCCN4CCOCC4)ccc3c2=O)cc1`, the fluorescence intensity was 5500.

In the case of `O=C(c1c(F)cccc1Cl)N1CCN(c2ccccn2)CC1`, the fluorescence intensity was 6090. With `C=CCOc1ccccc1/C=N/NC(=O)Cc1ccccc1` the figure was 4140; with `CN(C)C(=O)c1cccn(Cc2cccc(C(F)(F)F)c2)c1=O`, 4630. For the compound `COc1ccc(C(=O)OCC(=O)NC(=O)CCSc2ccccc2)cc1`, the fluorescence intensity is 2520.

For `CN(Cc1ccccc1F)c1cc2c(c3c1ccn3C)C1CCC2O1` (centres undefined), the fluorescence intensity was 5510. For `Cc1cc(C(=O)N2CCCC2(C)C(=O)O)c(C)o1` (centres undefined), the fluorescence intensity was 4080.

Consider `CCCN(CCC)CCNC(=O)c1cc2c(C)nc3ccccc3c2o1`, for which the fluorescence intensity is 23700 (active). For `N[C@@H](Cc1c[nH]c2ccccc12)c1nnc(SCc2c(F)cccc2Cl)o1`, the fluorescence intensity is 22800 (active). With `O=S(=O)(N1CCOCC1)N1CCN(c2ccccc2F)CC1`, the fluorescence intensity was 6290. As for `O=C(CN1CCOCC1)Nc1c(-c2ccccc2)c2cc(Br)ccc2[nH]c1=O`, the fluorescence intensity is 21300 (active). `COc1ccccc1NC(=O)C1=C(C)Nc2nnnn2C1c1cccc(Br)c1` (centres undefined): the fluorescence intensity is 20400 (active). As for `CC1(C(=O)Nc2cccc3cccnc23)CCN1C(=O)CCC1CCCC1` (centres undefined), the fluorescence intensity was 3540. With `CC1(C(=O)NS(=O)(=O)c2ccccc2)CCN1C(=O)C1CCCCC1` (centres undefined), the fluorescence intensity is 3660.

For the compound `O=C1NC[C@H](CCCCN2C[C@H](Cc3ccccc3)N(Cc3ccccc3)C(=O)C2=O)N(CCc2ccc(O)cc2)C1=O`, the fluorescence intensity is 4050. With `CC(C)(C)NC(=O)COc1ccc(CNc2ccc3[nH]c(=O)[nH]c3c2)cc1` the figure was 22600 (active); with `Cc1ccc(S(=O)(=O)N2CCN(C)CC2)cc1`, 4010. With `OC(c1ccc(Cl)cc1)c1ncc(-c2ccc(Cl)cc2)[nH]1` (centres undefined) the figure was 3850; with `Cn1c(=O)c2cc(NC(=O)NCCc3cccs3)ccc2n1Cc1cccc(C(F)(F)F)c1`, 3800. As to `COC(=O)[C@]1(Cc2ccccc2)N[C@H](CN(C)S(=O)(=O)c2ccc(F)cc2)[C@@H]2C(=O)N(Cc3ccccc3)C(=O)[C@@H]21`, the fluorescence intensity is 2850. Consider `CCC(C)(C(=O)Nc1ccccc1C)N(C(=O)CNC(C)=O)c1ccc(C)cc1` (centres undefined), for which the fluorescence intensity was 2200. `CC1CCC(NS(=O)(=O)c2ccc3c(c2)n(C)c(=O)c(=O)n3C)CC1` (centres undefined): the fluorescence intensity was 22600 (active). As to `CCOC(=O)c1cccc(NC(=O)CCOc2ccccc2)c1`, the fluorescence intensity was 3720.

Turning to `O=[N+]([O-])c1ccccc1/C=N/n1c(COc2ccccc2)n[nH]c1=S`, the fluorescence intensity is 22400 (active). In the case of `Cc1ccc(NS(=O)(=O)c2c(C)[nH]c(=O)[nH]c2=O)cc1C`, the fluorescence intensity was 10900. For `O=C(Nc1ccc(N2CCN(C(=O)c3ccccc3)CC2)c(Cl)c1)c1ncn[nH]1`, the fluorescence intensity is 4940. Turning to `O=C(c1cc2ccccc2o1)N1CCN(S(=O)(=O)c2ccc(Cl)s2)CC1`, the fluorescence intensity was 3540.

As for `CCN(CC)C(=O)CSc1nnc(-c2ccc(S(=O)(=O)NCc3ccccc3Cl)cc2)o1`, the fluorescence intensity is 16600 (active). Consider `CCC1=C(C(=O)OC)C(c2cc(OC)ccc2OC)C(C#N)=C(N)O1` (centres undefined), for which the fluorescence intensity is 21500 (active). In the case of `COc1cc(/C=C/C(=O)OCC(=O)NCCCc2ccccc2)ccc1O` it was 5380.

As to `Cc1ccc2[nH]c(=O)c(-c3nc4c(C)cccn4c3NCc3ccco3)cc2c1`, the fluorescence intensity is 2400. Consider `COc1ccc(S(=O)(=O)Nc2cc(C)on2)cc1NC(C)=O`, for which the fluorescence intensity is 4100.

`CCOC(=O)c1cnc(SCC(=O)Nc2ccccc2C(=O)OC)nc1N`: the fluorescence intensity was 4740. Take `O=C(CC1NCCNC1=O)Nc1ccc(Oc2ccccc2)cc1` (centres undefined): the fluorescence intensity was 16900 (active). As to `CCCCCn1nnnc1-c1nc2cc3ccccc3cc2[nH]c1=O`, the fluorescence intensity is 5190. For the compound `OC[C@@H]1CN(Cc2ccc(Cl)cc2)C[C@H](n2cnc3c(NCc4ccncc4)ncnc32)O1`, the fluorescence intensity was 3720. For the compound `Cc1cccc(C)c1N1CCN(S(=O)(=O)N2CCCCC2)CC1`, the fluorescence intensity is 3490.

Take `CCNC(=O)c1cc2c(c(-c3cccc(-c4cncnc4)c3)n1)[C@H](CCO)N(C(C)=O)C2`: the fluorescence intensity is 6050. In the case of `O=S1(=O)CC(N2CCC(Cc3ccccc3)CC2)CN1Cc1ccccc1` (centres undefined), the fluorescence intensity is 6300. For the compound `COc1ccc(C)cc1S(=O)(=O)NCCc1ccccc1`, the fluorescence intensity was 11800. With `COc1ccc(C(C)(NC(C)=O)c2nc(-c3ccc(S(C)(=O)=O)cc3)cs2)cc1` (centres undefined), the fluorescence intensity is 2940. `Cc1nc2c(-c3ccc(F)cc3)c(C)nn2c(C)c1CCC(=O)NCc1ccco1`: the fluorescence intensity was 5410. On to `COc1cccc(CNC(=O)C2CC(=O)N(C3CCCCCCC3)C2)c1` (centres undefined), for which the fluorescence intensity was 5720. With `Cc1ccc2c(c1)nnc1nnc(SCC(=O)O)n12` the figure was 6320; with `N#Cc1cccc(NC(=O)c2cc(C3CCCCN3C(=O)CCc3ccccc3)on2)c1` (centres undefined), 4290; with `O=C(C=CC(=O)Nc1ccc(F)cc1F)Nc1ccc(F)cc1F`, 6040. In the case of `CCCc1[nH]nc2c1C(c1ccc(Br)s1)C(C#N)=C(N)O2` (centres undefined), the fluorescence intensity is 2790.

On to `CC1Cc2ccccc2N1C(=O)Cn1cnc2ccccc2c1=O` (centres undefined), for which the fluorescence intensity was 3200. As for `COc1ccc([N+](=O)[O-])cc1N(CC(O)Cn1nnc2ccccc21)S(=O)(=O)c1ccc(C)cc1` (centres undefined), the fluorescence intensity was 17900 (active). In the case of `CCOC(=O)N/N=C1\CC(C)S(=O)(=O)c2ccc(Cl)cc21` (centres undefined), the fluorescence intensity is 3940. As for `CCOC(=O)c1ccc(-n2c(CCC(=O)O)ccc2-c2ccccc2)cc1`, the fluorescence intensity was 3600. For the compound `CCOC(=O)CSc1nc2c(c(=O)n(Cc3ccccc3Cl)c(=O)n2C)n1C`, the fluorescence intensity was 4690. In the case of `COc1ccc(C(=O)NNC(=O)c2cnccn2)cc1[N+](=O)[O-]` it was 16500 (active); in that of `COc1ccccc1-n1ccnc1SCC(=O)NC(C)(C)C`, 3990; in that of `CCOC(=O)c1c(NC(=O)CSc2nccc(=O)[nH]2)sc(C)c1C`, 4560. With `O=C(/C=C/c1cccs1)c1cc(Cl)ccc1OC(=O)N1CCOCC1` the figure was 2170; with `COCCn1c(CN2CCC(Cc3ccccc3)CC2)nc2c1c(=O)n(C)c(=O)n2C`, 2950; with `Cc1cc(C)cc(NC(=O)COC(=O)c2cc(C)oc2C)c1`, 4090. With `CN(C(=O)CN1CCN(c2cc(-c3ccc(OCc4ccccc4)cc3)ncn2)CC1)c1ccccc1` the figure was 2960; with `C=CCn1c(COc2cccc3cccnc23)nnc1SCC(=O)OC`, 21200 (active).

In the case of `Cc1cccc(N=C2NC(=O)CS2)c1C`, the fluorescence intensity was 7480. For the compound `COc1ccc(OC)c(S(=O)(=O)NCCC(C)C)c1`, the fluorescence intensity is 4230. Regarding `COc1cc(/C=N\NC(=O)c2nonc2N)c(OC)cc1Br`, the fluorescence intensity was 2500. Regarding `COc1ccc(N(Cc2cc3ccc(C)cc3[nH]c2=O)S(=O)(=O)c2ccccc2)cc1`, the fluorescence intensity was 4310. Turning to `CCCOc1ccc(-c2nc(N)n[nH]2)cc1`, the fluorescence intensity was 16700 (active). In the case of `O=S1(=O)CC(N2CCN(Cc3ccccc3F)CC2)CN1Cc1cn(Cc2ccccc2)nn1` (centres undefined), the fluorescence intensity was 5590. Take `O=C(CSc1nnc2scc(-c3ccc(F)cc3)n12)NCc1ccco1`: the fluorescence intensity is 7830. In the case of `O=C(CC1Nc2ccccc2NC1=O)Nc1ccccc1` (centres undefined) it was 3710; in that of `COc1cccc(NC(=O)CCNS(=O)(=O)c2ccc3c(c2)oc(=O)n3C)c1`, 4240.

With `C=CCn1c(SCCOc2ccc(OC)cc2)nnc1C(NC(=O)c1ccc(OC)cc1)C(C)C` (centres undefined), the fluorescence intensity is 24400 (active). In the case of `c1ccc2c(c1)C(=NC1CCCCC1)NC2=NC1CCCCC1` it was 8360. In the case of `CC1(C)CC(CC(=O)O)C(=O)O1` (centres undefined), the fluorescence intensity was 4100.

As for `CC1(C(=O)NS(=O)(=O)c2cccc(F)c2)CCN1C(=O)Cc1ccc(Cl)cc1Cl` (centres undefined), the fluorescence intensity was 3750. For the compound `C=CCNC(=O)CC12CC3CC(C1)CC(CC(=O)NCC=C)(C3)C2`, the fluorescence intensity was 4730. For `CCN(CC(=O)NCCc1ccccc1)S(=O)(=O)c1ccccc1`, the fluorescence intensity was 5110.

Regarding `Cc1ccccc1OCC(=O)NCC(=O)OCC(=O)c1ccc2ccccc2c1`, the fluorescence intensity was 10600. Take `CCc1nnc(NS(=O)(=O)c2ccc(NC(=S)NC(=O)c3cccs3)cc2)s1`: the fluorescence intensity was 3630. For `Cc1cc(Cl)ccc1NNC(=O)c1snnc1C`, the fluorescence intensity is 3890. `CC(C)(C)S(=O)(=O)N1Cc2cc(CO)cc(CCO)c2[C@H]1CCO`: the fluorescence intensity is 3670. In the case of `O=C(C(Cl)Cl)N1CCN(c2ccccn2)CC1` it was 2340; in that of `Cc1ccc(S(=O)(=O)N2CCCC(C(=O)N3CCN(C)CC3)C2)cc1` (centres undefined), 5490; in that of `O=C(CNC(=O)c1cc2c(s1)CCC2)Nc1ccccc1Br`, 24100 (active).

As to `O=c1oc2ccccc2c(CNc2ccccc2)c1[N+](=O)[O-]`, the fluorescence intensity was 3710. On to `COc1cc(C2C(C#N)=C(N)Oc3n[nH]c(-c4ccccn4)c32)cc(OC)c1OC` (centres undefined), for which the fluorescence intensity is 22700 (active). With `COc1ccccc1-n1cnc2cc(NS(=O)(=O)c3ccccc3)ccc21`, the fluorescence intensity is 3550. As for `O=C(NCCN1CCOCC1)c1ccccc1N1C(=O)[C@@H]2Cc3c([nH]c4ccccc34)C(c3cccc(Cl)c3)N2C1=O` (some centres undefined), the fluorescence intensity is 5120.

Turning to `NNC(=O)c1ccc(COCC(F)(F)C(F)F)cc1`, the fluorescence intensity is 4020. With `O=C(CN1CCSCC1)N/N=C/c1ccc(F)cc1`, the fluorescence intensity is 19800 (active). With `CCOc1cc(C)c(Cl)cc1S(=O)(=O)n1nnc2ccccc21`, the fluorescence intensity was 10500. In the case of `O=C(COC(=O)Cc1ccc(Br)cc1)Nc1ccc(N2CCOCC2)cc1` it was 8590.

For the origin of these results see PubChem BioAssay AID624483 (NMMLSC, 2012).
